{"source": "PubChem BioAssay (NCATS)", "note": "Records with an inconclusive call do not appear. Active and inactive are the calls of the source. Calls come from the whole dose curve; as a rule, active = well fitted inhibition curve with a large enough effect; inconclusive = small, poorly fitted or top-dose-only effect; inactive = flat fitted curve, though single readings scatter. % is set by controls: 0 for no effect and ±100 for the full control effect; potency is the fitted concentration of half-maximal effect."}
{"system": "KB-3-1", "assay": "Cytotoxic Profiling of Annotated Libraries Using Quantitative High-Throughput Screening (AID 1296008); note: nearly all actives have a fitted effect of over 60% in size", "conditions": "Five cell lines viability, CellTiter-Glo ATP luminescence, 48-72 h; max response: stronger effect = lower value", "how_it_was_run": "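Cells exposed to compounds for 48 or 72 hr at 37 degrees Celsius. Viability read as ATP-coupled luminescence with CellTiter-Glo after 10 min at room temperature.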"}
{"compound": "O=C(NCc1cccc(O)c1)c1cc2cc(F)ccc2[nH]1", "max response": "-5.86% (inactive)"}
{"compound": "CC(=O)O[C@@H]1[C@@H](OC(=O)/C=C/c2ccccc2)[C@@H](OC(C)=O)[C@H](O[C@H]2[C@@H]3C=CO[C@@H](O[C@@H]4O[C@H](CO)[C@@H](O)[C@H](O)[C@H]4O)[C@@H]3[C@@]3(CO)O[C@@H]23)O[C@H]1C", "outcome": "inactive"}
{"compound": "C[C@H](O)[C@H](O)/C=C/c1cccc(O)c1CO", "max response": "8.41% (inactive)"}
{"compound": "O=C(NCc1ccc(S(=O)(=O)c2cc(F)cc(F)c2)cc1)c1ccc2nccn2c1", "Potency": "0.0046 µM (active)"}
{"compound": "Cc1ccccc1CN1C2=NCCN2C(=O)C2=C1CCN(Cc1ccccc1)C2", "max response": "-23.4% (inactive)"}
{"compound": "CC(=O)CCC1=C(C)C(O[C@@H]2O[C@H](CO)[C@@H](O)[C@H](O)[C@H]2O)C(O)CC1(C)C", "note": "(some centres undefined)", "max response": "1.06% (inactive)"}
{"compound": "Cc1cc(C)c2c(N)c(C(=O)NCc3ccc(Cl)cc3)sc2n1", "max response": "-4.61% (inactive)"}
{"compound": "Cc1cc(C)cc(C(=O)NOCCCCCC(=O)NO)c1", "Potency": "2.06 µM (active)"}
{"compound": "CC(C)CC(=O)O[C@@H]1OC=C(CO[C@@H]2O[C@H](CO)[C@@H](O)[C@H](O)[C@H]2O)[C@H]2[C@@H]3O[C@H]3[C@@](O)(CO)[C@@H]12", "max response": "6.77% (inactive)"}
{"compound": "CC(CO)C1CCC2(C)CC3C(CO)CC(O)C3C(C)(O)C/C=C/12", "note": "(centres undefined)", "outcome": "inactive"}
{"compound": "COC(=O)C1=C2Nc3ccccc3C23CCN2CCCC(C(C)O)(C1)C23", "note": "(centres undefined)", "max response": "6.23% (inactive)"}
{"compound": "C/C=C1\\[C@H](O[C@@H]2O[C@H](CO)[C@@H](O)[C@H](O)[C@H]2O)OC=C(C(=O)OC)[C@H]1CC(=O)OC[C@H]1O[C@@H](OCCc2ccc(O)cc2)[C@H](O)[C@@H](O)[C@@H]1O", "max response": "1.44% (inactive)"}
{"compound": "CC(C)c1nc(-c2ccc(NC(=O)Nc3cccc(C(F)(F)F)c3)c3ccccc23)c2c(N)nccn12", "Potency": "5.8 µM (active)"}
{"compound": "O=C(OC[C@H]1O[C@H](O[C@]2(CO)O[C@H](CO)[C@@H](O)[C@@H]2O)[C@H](O)[C@@H](O)[C@@H]1O)c1ccccc1", "max response": "8.19% (inactive)"}
{"compound": "C[C@@H]1O[C@@H](O[C@H]2[C@H](O[C@H]3[C@H](O[C@H]4CC[C@@]5(C)C(CC[C@]6(C)C5CC=C5[C@@H]7CC(C)(C)CC[C@]7(C(=O)O[C@@H]7O[C@H](CO)[C@@H](O[C@@H]8O[C@@H](C)[C@H](O)[C@@H](O)[C@H]8O)[C@H](O)[C@H]7O)CC[C@]56C)C4(C)C)OC[C@H](O)[C@@H]3O)O[C@H](CO)[C@@H](O)[C@@H]2O)[C@H](O)[C@H](O)[C@H]1O", "note": "(some centres undefined)", "outcome": "inactive"}
{"compound": "CN[C@@H]1[C@H](O[C@H]2[C@H](O[C@@H]3[C@@H](O)[C@H](O)[C@@H](N=C(N)N)[C@H](O)[C@H]3N=C(N)N)O[C@@H](C)[C@]2(O)C=O)O[C@@H](CO)[C@H](O)[C@H]1O", "outcome": "inactive"}
{"compound": "CC(=O)OC1C[C@]2(C)C(O)CC(C)=C[C@H](OC(=O)c3ccc(O)cc3)C2[C@]1(O)C(C)C", "note": "(some centres undefined)", "max response": "4.36% (inactive)"}
{"compound": "CON(C)C(=O)[C@H](O)[C@H](Cc1ccccc1)NC(=O)c1cc2cc(Cl)ccc2[nH]1", "max response": "5.78% (inactive)"}
{"compound": "CC(=O)OC1/C(C)=C/C(=O)C(OC(C)=O)C(C)(C)/C=C/C(C)C(=O)C2(OC(C)=O)CC(C)C(OC(=O)c3ccccc3)C12", "note": "(centres undefined)", "outcome": "inactive"}
{"compound": "O=S(=O)(c1ccc(S(=O)(=O)n2cnc3ccccc32)cc1)N1CCCCCC1", "max response": "6.01% (inactive)"}
{"compound": "O=C(c1cn(Cc2cncn2Cc2ccc(Br)cc2)cc1-c1cccc2ccccc12)N1CCOCC1", "Potency": "11.6 µM (active)"}
{"compound": "Cc1nc(C)c(-c2ccc(C3CCC(CC(=O)O)CC3)cc2)nc1C(N)=O", "note": "(centres undefined)", "max response": "-11.8% (inactive)"}
{"compound": "COC(C(=O)N1Cc2[nH]nc(NC(=O)c3ccc(N4CCN(C)CC4)cc3)c2C1)c1ccccc1", "note": "(centres undefined)", "Potency": "8.2 µM (active)"}
{"compound": "CC(C)C(=O)OC[C@H]1O[C@H](O[C@H]2O[C@H](CO)[C@@H](O)[C@H](O)[C@H]2O)[C@H](O)[C@@H](O)[C@@H]1O", "outcome": "inactive"}
{"compound": "CC(C)=CCC[C@](C)(O[C@@H]1O[C@H](CO)[C@@H](O)[C@H](O)[C@H]1O)[C@H]1CC[C@]2(C)[C@@H]1[C@H](O)CC1[C@@]3(C)CC[C@H](O)C(C)(C)C3[C@@H](O[C@@H]3O[C@H](CO)[C@@H](O)[C@H](O)[C@H]3O)C[C@]12C", "note": "(some centres undefined)", "max response": "9.79% (inactive)"}
{"compound": "CC(C)C(NC(=O)c1ccc2ccccc2n1)C(=O)NC(CC(=O)O)C(=O)COc1c(F)cccc1F", "note": "(centres undefined)", "max response": "2.53% (inactive)"}
{"compound": "CSc1ccc(C(=O)N[C@@H]2CCCC[C@@H]2NC(=O)CNC(=O)c2cc(C(F)(F)F)ccc2NC(=O)NC(C)C)cc1", "max response": "-4.76% (inactive)"}
{"compound": "C=C[C@H]1C(O[C@@H]2O[C@H](CO)[C@@H](O)[C@H](O)[C@H]2O)OC=C2C(=O)N3CCc4c([nH]c5ccccc45)[C@H]3C[C@H]21", "note": "(some centres undefined)", "max response": "3.99% (inactive)"}
{"compound": "CC(C)S(=O)(=O)NC[C@H](C)c1ccc(NC(=O)c2cc(F)cc(F)c2)cc1", "max response": "3.14% (inactive)"}
{"compound": "O=C(CSc1nc2c(c(=O)n1-c1ccccc1)SCC2)Nc1ccc(-c2ccccc2)cn1", "Potency": "0.0461 µM (active)"}
{"compound": "C=C(C)[C@@H]1CC[C@]2(C)CC[C@]3(C)[C@H](CC[C@@H]4[C@@]5(C)CC[C@@H](O)C(C)(C)[C@@H]5CC[C@]43C)[C@@H]12", "max response": "-4.19% (inactive)"}
{"compound": "COc1ccc(N2CCOCC2)c2sc(NC(=O)N3CCC(C)(O)CC3)nc12", "outcome": "inactive"}
{"compound": "O=C(O)c1cn(C2CC2)c2cc(N3C[C@@H]4C[C@H]3CN4)c(F)cc2c1=O", "outcome": "inactive"}
{"compound": "CC1=CC(=O)C(=C(C)C)CC2C1CCC2(C)O", "note": "(centres undefined)", "max response": "8.27% (inactive)"}
{"compound": "C=CC(C)(O)CC/C=C(\\C)C(=O)OC1C(O)C(CO)OC(OC(=O)C23CCC(C)(C)CC2C2=CCC4C5(C)CCC(OC6OC(COC7OCC(OC(C)=O)C(O)C7OC7OC(COC(C)=O)C(O)C(O)C7O)C(O)C(O)C6O)C(C)(C)C5CCC4(C)C2(C)C(O)C3O)C1OC1OCC(OC2OCC(O)C(OC3OCC(O)C(O)C3O)C2O)C(O)C1O", "note": "(centres undefined)", "max response": "4.25% (inactive)"}
{"compound": "CS(=O)(=O)N(CC(=O)NCC1CC1)c1cc(C(F)(F)F)ccc1Cl", "max response": "5.98% (inactive)"}
{"compound": "CC(=O)OC1C(O)C2C(C)C3=CC(=O)OC3(O)CC2C2(C)CCCC(C)(CO)C12", "note": "(centres undefined)", "outcome": "inactive"}
{"compound": "O=C(O)/C=C/c1cc2c(cc1O[C@@H]1O[C@H](CO)[C@@H](O)[C@H](O)[C@H]1O)OCO2", "max response": "8.77% (inactive)"}
{"compound": "CC1OC(OC2CCC3(C)C(CCC4(C)C3CC=C3C5CC(C)(C)CCC5(C(=O)OC5OC(CO)C(O)C(O)C5O)CCC34C(=O)O)C2(C)C)C(O)C(O)C1O", "note": "(centres undefined)", "max response": "4.21% (inactive)"}
